BoNT-F LC inh: blocks Botulinum neurotoxin F light chain protease; hit rate 0.22% among 360,000; inhibition, % at 10 µM; Multiplex microsphere protease cleavage assay, flow cytometry; in the data active = inhibition above about 35%, passing the limit was not always enough; inconclusive = no clear call, values can overlap the other calls
MazEF act: activators of E. coli MazEF toxin-antitoxin RNase; P0AE70; FAM/BHQ RNA-DNA oligo cleavage fluorescence, 5 h; activation, % at 20 µM; hit rate 0.32% among 350,000; in the data active = activation above about 50%
Target sequence (P0AE70 whole entry, looked up): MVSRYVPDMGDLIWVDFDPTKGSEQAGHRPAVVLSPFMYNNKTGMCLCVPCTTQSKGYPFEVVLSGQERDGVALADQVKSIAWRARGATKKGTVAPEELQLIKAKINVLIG
Bead autofluor: flagged as autofluorescent in microsphere protease counterscreen; compound autofluorescence counterscreen, microsphere flow cytometry; stronger effect = higher value; fluorescence intensity (test concentration not listed); hit rate 3.1% among 360,000; AID 624483; in the data active = fluorescence intensity above about 16000; inconclusive = no clear call, values can overlap the other calls
BoNT A protease: BoNT A light chain protease inhibition | multiplex microsphere protease substrate cleavage, flow cytometry | inhibition, % at 10 µM | hit rate 0.17% among 360,000
Anthrax LF prot: anthrax lethal factor protease inhibition | P15917 | multiplex microsphere protease cleavage assay, LF | inhibition, % at 10 µM | hit rate 0.12% among 360,000 | AID 588501
Vc quorum ag: quorum light induction in luxS cqsA deficient V. cholerae; activation, % at 18.7 µM; V. cholerae BH1578 lux reporter, luminescence, 6 h; hit rate 0.16% among 350,000; AID 588436; in the data active = activation mostly above about 9.7%, no sharp cut-off; inconclusive = no clear call, values can overlap the other calls; inactive = mostly below about 3.7%
A number is an active result; 0 = inactive; ? = inconclusive; - = not tested or not shown. A selection: hits, their analogues and other compounds. The true share with any hit is near 3.9%. Cut-off read from the data, not from the text of the source, unless noted: active = inhibition above about 30%; inconclusive = no clear call, values can overlap the other calls; inactive = below that.

SMILES	BoNT-F LC inh	MazEF act	Bead autofluor	BoNT A protease	Anthrax LF prot	Vc quorum ag
O=C(O)c1c2c(nc3ccc(F)cc13)CCC2	0	0	20799	0	0	0
Cc1ccc(-c2cn3cccnc3n2)cc1NC(=O)c1c(-c2ccccc2Cl)noc1C	0	0	0	0	0	0
c1ccc(CN(CCN2CCOCC2)Cc2ccccc2)cc1	0	0	0	0	0	0
Cc1sc2nc(SCC(=O)NCCOCCO)nc(N)c2c1C	0	0	0	0	0	0
CN(C)c1ccc(/C=C2\SC(N3CCCCC3)=NC2=O)cc1	?	0	0	0	0	0
N#C/C(C(=O)Oc1ccccc1)=C1\C=Cc2ccccc2N1	0	50	0	0	0	0
COc1ccc(CN2CCCC(C(=O)c3ccc(Cl)cc3)C2)c(O)c1 (centres undefined)	34.9	0	0	0	0	0
CCCCNC(=S)NC(C)(C)CO	0	0	0	0	0	0
COc1ccc(NC(=O)c2c(OC)cccc2OC)c(OC)c1	0	0	16438	0	0	0
O=C(CCn1c(=O)c2sccc2n(CC(=O)OCc2ccccc2)c1=O)NCc1ccco1	0	0	0	0	0	0
Cc1cccc(Cc2c(C)nc3c(C(=O)NCc4ccco4)cnn3c2C)c1	0	0	23199	0	0	0
CC(C)CCC(CCN1CCOCC1)c1ccc2c(c1)OCO2 (centres undefined)	0	0	20867	0	0	0
Cc1ccc2cc(C(c3nnnn3Cc3ccccc3)N3CCN(c4ccccc4)CC3)c(=O)[nH]c2c1 (centres undefined)	0	0	23279	0	0	0
O=C(O)c1cccc(N2C(=O)c3cccc4cccc(c34)C2=O)c1	0	0	0	0	0	0
CSc1nnc(-c2sccc2OCc2ccccc2)n1C	0	0	16539	0	0	0
CC1CCCCN1C(=O)Cn1c(=O)n(CCC(=O)NCc2ccco2)c(=O)c2sccc21 (centres undefined)	0	0	19227	0	0	0
O=C(c1ccccc1OCc1ccccc1Br)N1CCN(c2ncccn2)CC1	0	0	16398	0	0	0
CCOc1ccc(N=Cc2c(O)n(C(C)(C)C)c(=O)[nH]c2=O)cc1	0	0	23346	0	0	0
CCS(=O)(=O)N1Cc2ccccc2CC1C(=O)Nc1ccc(C)cc1 (centres undefined)	0	0	22120	0	0	0
COc1cccc(S(=O)(=O)Nc2ccc3sc(C)nc3c2)c1	0	0	16651	0	0	0
Cc1nc(NCC2CCCO2)c2oc3ccccc3c2n1 (centres undefined)	0	0	21375	0	0	0
COc1ccc(C(=O)CN2CCN(CCN3C(=O)c4cccc5cccc(c45)C3=O)CC2)cc1	0	0	0	0	0	0
CCC1Oc2ccc(C)cc2N(Cc2cccc(C)c2)C1=O (centres undefined)	0	0	17288	?	0	0
CCOC(=O)C1=C(CSc2nccn2C)NC(=O)NC1c1cc(C)ccc1C (centres undefined)	0	0	16485	?	0	0
CN(C)CCNC(=O)/C=N/O	0	0	0	0	0	0
SMILES	BoNT-F LC inh	MazEF act	Bead autofluor	BoNT A protease	Anthrax LF prot	Vc quorum ag
CCc1cccc(CC)c1NC(=O)C1CN(S(=O)(=O)c2ccccc2)CCN1S(=O)(=O)c1ccccc1 (centres undefined)	0	0	0	0	0	0
CNC(=O)CSCc1c(F)cccc1Cl	0	0	0	0	0	0
COCCNC(=O)c1cc(-c2cccnc2)nc2ccc(Br)cc12	0	0	23362	0	0	0
O=C(Nn1c(C2CC2)nc2ccccc2c1=O)c1ccco1	0	0	20747	0	0	0
NC(=O)c1[nH]cnc1N=NN(CCO)Cc1ccccc1	0	0	0	0	0	0
COc1ccc(C(CNC(=O)Cc2c(F)cccc2Cl)N2CCCCC2)cc1 (centres undefined)	0	0	0	0	0	0
CSc1ncccc1C(=O)OCC(=O)NCCCc1ccccc1	0	0	0	0	0	0
CCOC(=O)N1CCN(C(=O)/C(=C/c2ccccc2OC)NC(=O)c2ccccc2)CC1	0	0	16214	?	0	0
CCn1c(SCC(=O)Nc2nc(C)cs2)nnc1C(NC(=O)c1ccccc1Cl)C(C)C (centres undefined)	0	0	0	0	0	0
Cc1ccc(N2CC(C(=O)Nc3ccc(N(C)C)cc3)CC2=O)cc1C (centres undefined)	0	0	19991	0	0	0
O=C(NCc1ccc(Cl)cc1)C1=Cc2cc(Cl)ccc2OC1	0	0	21246	0	0	0
Cc1cc(CCCCCCCCc2cc(C)cc(=O)o2)oc(=O)c1	0	0	0	0	0	0
COc1ccccc1N1CCN(C(=O)N2CCOCC2)CC1	0	0	23262	0	0	0
CN(C)S(=O)(=O)c1ccc(NC(=O)CCNC(=O)c2ccco2)cc1	0	0	0	0	0	0
C=CCNC(=S)NNC(=O)c1ccco1	0	0	0	0	0	0
CC1=C(C)CC(C(=O)NCCc2ccccc2)C(C(=O)O)C1 (centres undefined)	0	0	23755	0	0	0
COc1ccc(Oc2c(C)oc3cc(OC(=O)N4CCOCC4)ccc3c2=O)cc1	0	0	16237	0	0	0
CCC(NC(=O)c1cccc(Cn2cc([N+](=O)[O-])cn2)c1)c1ccc(C(C)C)cc1 (centres undefined)	0	0	0	0	0	0
Cc1nc(NC(=O)CN2CCC(O)(c3ccc(F)cc3)CC2)sc1C	0	0	0	0	0	0
CCCNC(=O)c1c(C)cc(=O)oc1C	0	0	0	0	0	0
CCCn1c(SCC(=O)Nc2nnc(C(C)C)s2)nc2c1c(=O)n(C)c(=O)n2C	0	0	0	0	0	0
COc1ccc(N2C(=O)NC(=O)/C(=C\c3cn(C)c4ccccc34)C2=O)cc1	0	290	0	0	0	0
COc1ccc(CCNC(=O)CSc2nnc(CNc3ccc(Cl)cc3)o2)cc1OC	0	0	21392	0	0	0
COC(=O)c1ccc(CC2(C)C(=O)Nc3ccc(-c4cccc(C(F)(F)F)c4)cc32)o1 (centres undefined)	0	-	0	0	0	0
COc1ccccc1NC(=O)CSc1ncn(-c2ccccc2)n1	0	0	20548	?	0	0
SMILES	BoNT-F LC inh	MazEF act	Bead autofluor	BoNT A protease	Anthrax LF prot	Vc quorum ag
CC(C)(C)OC(=O)C[C@H]1C/C=C\C[C@H](CC(=O)NCCO)C(=O)N2CCC[C@@H]2COC1=O	0	0	0	0	0	0
CCCCCC(=O)N1CCN(CCN=CC2=C(O)CC(c3ccco3)CC2=O)CC1 (centres undefined)	0	0	?	0	0	0
Cn1c(=O)c2c(nc(Br)n2Cc2ccc3ccccc3c2)n(C)c1=O	0	0	20690	?	0	0
O=c1c2ccccc2nc(-c2ccoc2)n1-c1ccccc1Cl	0	0	22805	0	0	0
CC(C)CN(C(=O)COC(=O)c1ccccn1)c1c(N)n(Cc2ccccc2)c(=O)[nH]c1=O	0	0	0	0	0	0
CCCc1cc(=O)[nH]c(SCC(=O)N2c3ccccc3NC(=O)C2(C)C)n1	-	0	-	-	-	0
O=C(COC(=O)CNC(=O)c1ccccc1)Nc1ccc(F)c([N+](=O)[O-])c1	0	0	0	0	0	0
CNc1nc(Cl)c(SC)c(NCc2cccc(OC)c2)n1	48	0	0	0	0	0

Bioassay records from PubChem.
